From PubChem BioAssay (NCI)
Compounds without any hit were thinned out: in the full panel of roughly 83,000, 20% have a hit.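 Each cell line was grown in a 96-well plate and treated with one concentration of compound for 48 hours. Values below 10 were considered active.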 Unmarked numbers belong to inactive results. Active and inactive are the calls of the source.

Columns and labels:
Experiment in all cases: NCI-60 one-dose screen, 48 h (100 = growth as untreated, 0 = no growth, -100 = all killed)
Details in all cases: 10 µM unless noted
T-47D breast = system: T-47D breast
BT-549 breast = system: BT-549 breast
MDA-MB-435 melanoma = system: MDA-MB-435 melanoma
SW-620 colon = system: SW-620 colon
MCF7 breast = system: MCF7 breast
HCT-116 colon = system: HCT-116 colon
KM12 colon = system: KM12 colon

Compound: CCCSc1nc2ccc(C)cc2cc1/C=[N+](\[O-])c1ccccc1
- growth (T-47D breast): 56.6%
- growth (BT-549 breast): 42.1%
- growth (MDA-MB-435 melanoma): -24.1% (active)
- growth (SW-620 colon): 22.7%
- growth (MCF7 breast): 21.8%
- growth (HCT-116 colon): 9.07% (active)
- growth (KM12 colon): 25%

Compound: C=C1C(=O)O[C@H]2[C@H]1CC/C(COC(=O)CCC(=O)NCCOCCOCC(=O)Nc1ccc(OC)c(C(N)=O)c1O)=C\CC[C@@]1(C)O[C@@H]21
- growth (T-47D breast): 87.1%
- growth (BT-549 breast): 85.9%
- growth (MDA-MB-435 melanoma): 97.8%
- growth (SW-620 colon): 64.2%
- growth (MCF7 breast): 74.6%
- growth (HCT-116 colon): 69.5%
- growth (KM12 colon): 102%

Compound: CCOC(=O)C1=C(N)Oc2c(sc3c(C)cccc23)C1c1ccc(F)cc1 (centres undefined)
- growth (T-47D breast): 28%
- growth (BT-549 breast): 18.1%
- growth (SW-620 colon): 22.4%
- growth (MCF7 breast): 7.39% (active)
- growth (HCT-116 colon): 9.01% (active)

Compound: O=C1c2cccc3cccc(c23)C(=O)N1N1C(=O)c2cccc3c(NC4CCCCC4)ccc(c23)C1=O
- growth (T-47D breast): 88.4%
- growth (BT-549 breast): 97.8%
- growth (MDA-MB-435 melanoma): 102%
- growth (SW-620 colon): 98.7%
- growth (MCF7 breast): 88.8%
- growth (HCT-116 colon): 98.9%
- growth (KM12 colon): 99.5%

Compound: COc1ccc(S(=O)(=O)n2cc(C3OC(c4cc(OC)c(OC)c(OC)c4)=NN3C(C)=O)c3ccccc32)cc1OC (centres undefined)
- growth (T-47D breast): 54.7%
- growth (BT-549 breast): 51.8%
- growth (MDA-MB-435 melanoma): 95.4%
- growth (SW-620 colon): 97.9%
- growth (MCF7 breast): 88%
- growth (HCT-116 colon): 67.7%
- growth (KM12 colon): 137%

Compound: NCCCNc1nc2ccccc2c2c(=O)c3cc(F)cc(Cl)c3sc12
- growth (T-47D breast): 88.4%
- growth (BT-549 breast): 104%
- growth (MDA-MB-435 melanoma): 26%
- growth (SW-620 colon): -49.3% (active)
- growth (MCF7 breast): 68.3%
- growth (HCT-116 colon): -60.2% (active)
- growth (KM12 colon): 72.7%

Compound: Cc1nc2ccccc2c(/C=C/c2ccc(Cl)cc2)c1C(=O)/C=C/c1ccc(C(F)(F)F)cc1
- growth (T-47D breast): -18.2% (active)
- growth (BT-549 breast): -51.7% (active)
- growth (MDA-MB-435 melanoma): -95.4% (active)
- growth (SW-620 colon): -57.5% (active)
- growth (MCF7 breast): -29.6% (active)
- growth (HCT-116 colon): -53.6% (active)
- growth (KM12 colon): -74.1% (active)

Compound: CNC(C)[C@H]1CCC2C3CCC4C[C@@H](N(C)C(=O)c5ccccc5)CC[C@]4(C)C3CC[C@@]21C (some centres undefined)
- growth (T-47D breast): 0.208% (active)
- growth (BT-549 breast): 31%
- growth (MDA-MB-435 melanoma): -25.6% (active)
- growth (SW-620 colon): -21.7% (active)
- growth (MCF7 breast): 5.05% (active)
- growth (HCT-116 colon): -1.52% (active)
- growth (KM12 colon): 15.4%

Compound: CCOc1cccc(NC2=C(Br)C(=O)C(C)=C(C)C2=O)c1
- growth (T-47D breast): -35.3% (active)
- growth (BT-549 breast): 96.4%
- growth (SW-620 colon): 105%
- growth (MCF7 breast): 18.4%
- growth (HCT-116 colon): 52%

Compound: O=C1NC(=O)C(Cn2cnc3ccccc32)N1 (centres undefined)
- growth (T-47D breast): 106%
- growth (BT-549 breast): 110%
- growth (MDA-MB-435 melanoma): 100%
- growth (SW-620 colon): 99.3%
- growth (MCF7 breast): 92.1%
- growth (HCT-116 colon): 109%
- growth (KM12 colon): 102%

Compound: O=C1/C(=C/c2ccc(F)cc2)Sc2c(Br)cccc21
- growth (T-47D breast): 43.4%
- growth (BT-549 breast): 87%
- growth (MDA-MB-435 melanoma): 102%
- growth (SW-620 colon): 89.4%
- growth (MCF7 breast): 20.1%
- growth (HCT-116 colon): 85.8%
- growth (KM12 colon): 86%

Compound: O=c1c2cc(F)ccc2sc2c(NCCCNCCO)nc3ccccc3c12
- growth (T-47D breast): 22.9%
- growth (BT-549 breast): 66.2%
- growth (MDA-MB-435 melanoma): -82.5% (active)
- growth (SW-620 colon): -78.3% (active)
- growth (MCF7 breast): -51.2% (active)
- growth (HCT-116 colon): -94.1% (active)
- growth (KM12 colon): -77% (active)

Compound: CCCCn1c(=O)c(-c2cc(-c3ccc(Cl)cc3)nc(-c3ccc(Cl)cc3)c2)cc2ccc(Cl)cc21
- growth (T-47D breast): 99.6%
- growth (BT-549 breast): 105%
- growth (MDA-MB-435 melanoma): 103%
- growth (SW-620 colon): 100%
- growth (MCF7 breast): 93.1%
- growth (HCT-116 colon): 105%
- growth (KM12 colon): 99.3%

Compound: Cc1ccc(C(=O)N/N=C/c2cccc([N+](=O)[O-])c2)cn1
- growth (T-47D breast): 93.1%
- growth (BT-549 breast): 122%
- growth (MDA-MB-435 melanoma): 100%
- growth (SW-620 colon): 103%
- growth (MCF7 breast): 101%
- growth (HCT-116 colon): 105%
- growth (KM12 colon): 107%
